Experimental data reported in PubChem BioAssay (Tox21).
Results filed as inconclusive are left out. Activity calls are given as the source filed them. Calls come from the whole dose curve; as a rule, active = well fitted cell-killing curve with a large enough effect in the repeat runs; inconclusive = weak or mixed curves, or effect the other way; inactive = flat fitted curve, though single readings scatter.

Assay: qHTS assay to identify small molecule agonists of the TGF-beta/Smad signaling pathway - cell viability counter screen (AID 1346829); note: top concentration of the series differs between compounds; nearly all actives have a fitted effect of over 45% in size
Conditions: SBE-bla HEK293T viability, CellTiter-Glo luminescence, 5 h; series mostly up to 76.8 µM
Description: National Center for Advancing Translational Sciences [NCATS]
NIH Chemical Genomics Center [NCGC]
U.S. Environmental Protection Agency [EPA]
National Institutes of Environmental Health Sciences [NIEHS]
National Toxicology Program [NTP]
U.S. Food and Drug Administration [FDA]
Transforming growth factor beta (TGF-beta) superfamily consists of a large number of structurally related dimeric proteins that act as hormones or local mediators in regulating a wide range of biological functions. This superfamily includes TGF-betas themselves, the bone morphogenetic proteins (BMPs) and the activins. These ligands induce oligomerization of serine/threonine receptor kinases and phosphorylate the cytoplasmic signaling molecules of Smad protein family. CellSensor SBE-bla HEK 293T cell line (Life Technologies, Carlsbad, CA), responsive to TGF-beta was used to screen Tox21 10K compound library for identification of agonists/antagonists of the Smad signaling pathway. This cell line contains a beta-lactamase reporter gene under control of the Smad binding element (SBE) stably integrated into HEK 293T cells. Also cytotoxicity of the compounds was tested in parallel by measuring the cell viability using CellTiter-Glo assay system in the same wells.
Tox21 Assay Protocol Summary:
SBE-bla HEK 293T cells were dispensed at 4,000/well in 6 uL of assay medium into black wall/clear-bottom 1536-well plates using a Multidrop Combi (ThermoFisher Scientific, Waltham, MA) dispenser. After the assay plates were incubated at 37 C and 5% CO2 for an overnight, 23 nL of compounds dissolved in DMSO, positive controls or DMSO only was transferred to the assay plate by a Pintool station (Kalypsys, San Diego, CA). The assay plates were incubated at 37 C and 5% CO2 for 5 hr. One uL of LiveBLAzer B/G FRET substrate (Life Technologies) was added using a Flying Reagent Dispenser (FRD, Aurora Discovery, San Diego, CA) and the plates were incubated at room temperature for 2 hr. Fluorescence intensity (405 nm excitation, 460 nm and 530 nm emissions) was measured using an Envision plate reader (PerkinElmer, Shelton, CT). For cytotoxicity read, 4 uL of CellTiter-Glo reagent (Promega Corporation, Madison, WI) was added to each well of the assay plates using FRD. After 30min incubation at room temperature, the luminescence intensity was measured using ViewLux plate reader (PerkinElmer).

SMILES	outcome
C=C(C)CNCC	inactive
CC(=O)c1ccc(O)cc1	inactive
CC(C)(Oc1ccc(CCNC(=O)c2ccc(Cl)cc2)cc1)C(=O)O	inactive
CCc1ccccc1CC	inactive
CC1(C)OC[C@@H]2O[C@@]3(C(=O)O)OC(C)(C)O[C@H]3[C@@H]2O1	inactive
Nc1ccc(Cl)c(N)c1	inactive
O=C(OCC1CCC2OC2C1)C1CCC2OC2C1 (stereo not given)	inactive
CCCCCCO	inactive
O=C(O)/C=C/C(=O)O	inactive
CCCCCCCCCCCC(=O)OC	inactive
c1ccc2c(c1)Cc1ccccc1-2	inactive
CCOC(=O)c1ccc(N)cc1	inactive
CCCCCCCCCCO	inactive
c1ccc(Oc2ccccc2)cc1	inactive
Brc1ccc(Br)c(Br)c1	inactive
COCCCN	inactive
CN(C)c1ccc(Cc2ccc(N(C)C)cc2)cc1	inactive
CCCCCCC=O	inactive
CC(C)c1cccc(C(C)C)c1	inactive
CC(=O)CC(C)(C)O	inactive

SMILES	outcome
C=CC[N+](C)(C)CC=C	inactive
COc1cc(OC)c(C(=O)CCCN2CCCC2)c(OC)c1	inactive
CC(C)CCCCCCCOC(=O)CCCCC(=O)OCCCCCCCC(C)C	inactive
CC(=O)OCCOC(C)=O	inactive
CCNC(=S)NCC	inactive
CC(C)(C)c1cc(Cc2cc(C(C)(C)C)c(O)c(C(C)(C)C)c2)cc(C(C)(C)C)c1O	inactive
CCCCCCCCCCN	inactive
CC(=O)CCC=C(C)C	inactive
CC(C)OP(=O)(CP(=O)(OC(C)C)OC(C)C)OC(C)C	inactive
COCCOC(=O)c1ccccc1C(=O)OCCOC	inactive
CCCCOC(=O)c1ccc(N)cc1	inactive
O=C1c2ccccc2CCc2ccccc21	inactive
CCCCC(C=O)CC (stereo not given)	inactive
NC(=S)NNC(N)=S	inactive
C=C(C)[C@H]1CC=C(C)C(=O)C1	inactive
COc1ccccc1OCC(O)CO (stereo not given)	inactive
CC(C)(C#N)c1cc(Cn2cncn2)cc(C(C)(C)C#N)c1	inactive
CCNc1cccc(C)c1	inactive
CNC(=O)Oc1ccc2c(c1)[C@]1(C)CCN(C)[C@@H]1N2C	inactive
CCCCCCCC=O	inactive
